G9a inh – inhibitors of human histone lysine methyltransferase G9a. 350,000 tested, 8.8% active. G9a H3K9 monomethylation, AlphaScreen, 2 h. Q96KQ7. Potency, µM (top dose mostly 102 µM), for inactives: at the highest dose activity, negative = inhibition, usual class: inhibitors. AID 504332; also: % is scaled to controls: 0 for no effect and ±100 for the full control effect; nearly all actives have a fitted effect of over 75% in size
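AlphaScreen detection with an anti-monomethyl H3K9 antibody quantified product after a 2 h room-temperature reaction containing 500 nM biotinylated H3K9 peptide, 20 µM SAM and 20 nM enzyme, which had been preincubated 15 min with compound.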
12-LOX inh – blocks human arachidonate 12S-lipoxygenase. P18054. purified 12hLO, xylenol orange hydroperoxide absorbance. Potency, µM (titrated, usually from 108 µM), for the others: at the highest dose activity change, negative = inhibition, actives largely listed as inhibitors. 580,000 tested, 1.1% active; also: % is scaled to controls: 0 for no effect and ±100 for the full control effect
Target sequence (P18054 whole entry, looked up): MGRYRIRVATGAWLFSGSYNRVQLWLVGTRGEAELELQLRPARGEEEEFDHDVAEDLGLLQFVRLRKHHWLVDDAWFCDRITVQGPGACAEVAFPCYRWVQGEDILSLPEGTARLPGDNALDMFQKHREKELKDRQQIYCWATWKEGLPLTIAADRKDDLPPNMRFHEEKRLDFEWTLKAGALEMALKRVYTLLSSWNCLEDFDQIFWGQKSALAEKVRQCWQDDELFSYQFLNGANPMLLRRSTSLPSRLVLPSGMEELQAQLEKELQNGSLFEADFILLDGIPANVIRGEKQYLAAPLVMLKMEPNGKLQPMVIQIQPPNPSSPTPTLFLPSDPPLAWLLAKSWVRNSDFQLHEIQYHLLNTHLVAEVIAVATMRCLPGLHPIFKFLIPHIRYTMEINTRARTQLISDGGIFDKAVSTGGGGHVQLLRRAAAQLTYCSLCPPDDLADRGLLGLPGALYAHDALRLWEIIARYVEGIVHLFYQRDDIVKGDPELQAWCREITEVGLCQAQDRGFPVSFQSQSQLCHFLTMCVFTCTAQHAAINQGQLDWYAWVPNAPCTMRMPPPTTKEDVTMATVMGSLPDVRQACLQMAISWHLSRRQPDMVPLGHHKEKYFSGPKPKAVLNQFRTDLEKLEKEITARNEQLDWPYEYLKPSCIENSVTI
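Hydroperoxide product was detected by ferrous iron/xylenol orange as the 573 to 405 nm absorbance ratio. Arachidonic acid at 40 uM (final) was turned over for 30 min at room temperature by 150 nM human 12hLO, pH 7.0 Hepes buffer, after 15 min compound preincubation.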
Sfp inh – inhibitors of Bacillus subtilis Sfp phosphopantetheinyl transferase; AID 1490; 310,000 tested, 3.5% active; Biochemical Sfp PPTase activity, qHTS; Q9F4F7; Potency, µM, inactives show largest response in the series, negative = inhibition, hits mostly inhibitors;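 also: the enzyme is Sfp with the accession as filed and its product quenches rhodamine fluorescence; 0% = enzyme reaction without inhibitor and -100% = no enzyme wells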
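After 15 min at room temperature with compound, 15 nM Sfp received 5 uM rhodamine-CoA plus 12.5 uM BHQ-2-ybbR (50 mM Hepes pH 7.6, 10 mM MgCl2). Rate came from the fluorescence difference over 30 min, ex 525/em 598 nm.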
GRP78 ERSR act – induces the endoplasmic reticulum stress response in human glioma cells; U87-MG GRP78 promoter luciferase reporter, 16 h; Potency, µM, for the others: top-dose activation, hits mostly activators; 420,000 tested, 0.02% active; AID 602332; also: series mostly up to about 76 µM; % of control where 0% means no effect; nearly all actives have a fitted effect of over 35% in size
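Stably transfected U87-MG human glioma cells carrying a GRP78-based luminescent sensor were seeded at 1000 cells/well, pin-dosed with compounds and incubated 16 h. Luciferase reagent was then added, and end-point luminescence was read after 10 min at room temperature.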
VDR inhibitor – vitamin D3 receptor (human) inhibition | Potency, µM, inactives show max response, negative = inhibition, usual class: inhibitors | P11473 | VDR-SRC2-3 peptide fluorescence polarization, 2 h | 400,000 tested, 0.93% active; also: % is scaled to controls: 0 for no effect and ±100 for the full control effect
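Reagent solutions, kept cold and dark, are dispensed first; compounds are then pinned in at 23 nl, plates briefly spun, and incubated 2 h at ambient temperature. Inhibition of VDR–SRC2-3 peptide binding is read by fluorescence polarization.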
An asterisk follows results filed as active; ? = inconclusive; . = no result given; ! = not active in a repeat; [ ] = remark or other dose. The sample as a whole holds a higher share of hits than the screen did. Calls follow the shape of the dose curve; as a rule, active = well fitted curve in the direction sought with a large enough effect; inconclusive = small, poorly fitted or top-dose-only effect, or another doubt; inactive = no such curve, though single readings can be large; an effect the other way counts as inactive or inconclusive. Potency is read from the fitted curve at half-maximal effect.

SMILES	G9a inh	12-LOX inh	Sfp inh	GRP78 ERSR act	VDR inhibitor
S=C(Nc1ccccc1)Nc1nc2ccccc2n1CCOc1ccc(Cl)cc1	-10%[59 µM]	8.9µM*	?	10%	-8%
CCOc1cc(N2CCOCC2)c(OCC)cc1NC(=O)c1cccc(N(C)C)c1	45µM*	-3%	-1%	-4%	11%
C=C(C)Cn1c(N(C)C)nc2c1c(=O)[nH]c(=O)n2C	.	39%	.	.	.
COc1ccc(C(=O)N/N=C(\Cc2ncc[nH]2)c2ccccc2)cc1	2%	6%	16%	0%	7%
NC(=O)C(CC(=O)O)NC(=O)[C@@H]1CCCCNc2c(I)cc([N+](=O)[O-])cc2C(=O)N[C@@H](CO)C(=O)NCC(=O)N1 (stereo partly drawn)	28µM*	.	-6%	.	.
CCCCn1c(-c2cccnc2)n[nH]c1=S	25µM*	-18%	?	1%	-14%
COc1cc(C(=O)Oc2c(Sc3ccccc3)c(C)nn2-c2ccccc2)cc(OC)c1OC	4µM*	?	.	-1%	?
COc1ccc(CC(=O)N2N=C(c3cccc(Br)c3)CC2(O)C(F)(F)F)cc1 (stereo not drawn)	.	14µM*	.	.	.
O=c1[nH]/c(=C/c2ccc3c(c2)OCO3)c(=O)[nH]/c1=C/c1ccc2c(c1)OCO2	.	.	.	-2%	.
C=CCn1cc(/C=C/c2cc[n+](C)cc2)c2ccccc21	50µM*	?	-11%	-5%	-6%
COCCN(C(=O)CSc1nc2ccc(OC)cc2[nH]1)c1c(N)n(Cc2ccccc2)c(=O)[nH]c1=O	20µM*	?	.	-2%	-7%
CCn1c(CSc2nc3ccccc3s2)nnc1SCC(=O)c1ccc(O)c(O)c1	0.79µM*	?	3%	-1%	7%
COc1ccc(C)cc1NC(=O)c1c(C(=O)Nc2cccc(C)c2C)sc2nc(C)cc(=O)n12	-11%[59 µM]	-21%	.	-1%	6%
CCN(CC)C1=CC(=[N+]2CCCC2)CC(C)(C)C1	40µM*	?	3%	-6%	-2%
Cc1c(CCC(=O)NCc2ccc3c(c2)OCO3)c(=O)oc2c(C)c(O)ccc12	.	-30%	.	.	.
CCOc1cc(-c2nc(-c3ccccc3)c(-c3cc([N+](=O)[O-])ccc3C)[nH]2)ccc1O	14µM*	?	20%	-2%	-4%
Cc1ccc(Cl)cc1N1CCN(C(=S)NCCc2ccccc2)CC1	7%	35µM*	-7%	1%	6%
COc1cc(C(=S)N2CCOCC2)ccc1OC(=O)/C=C/c1ccco1	?	-4%	56µM*	-1%	-15%
O=C(c1cccc(Cl)c1)N1CCN(Cc2ccncc2)CC1	35µM*	?	-3%	-1%	14%
COc1ccc(CN(C)Cc2cc(=O)oc3ccc(C)cc23)cc1	.	5%	.	.	.
COc1c(O)cc2c(c1O)[C@@H]1O[C@H](CO)[C@@H](O)[C@H](O)[C@H]1OC2=O	9%[2.33 µM]	-14%	18%	4%	-13%
COc1ccccc1N1C(=O)C2C(c3ccccc3F)NN(C(=O)c3ccc(C)cc3)C2C1=O (stereo not drawn)	20µM*	7%[57.4 µM]	?	1%	-7%
Cc1cccc(C)c1NC(=O)Cn1nc(-c2cccs2)ccc1=O	.	0%	.	.	.
CC1(C)Cc2ccccc2/C(=C/C(=O)N2CCCCCC2)N1	35µM*	?	-28%	0%	4%
CCN1/C(=C/c2ccc3cc(C)ccc3[n+]2CC)Sc2cc(C)ccc21	22µM*	35µM*	?	-11%	1%
SMILES	G9a inh	12-LOX inh	Sfp inh	GRP78 ERSR act	VDR inhibitor
Cc1ccc(N=Cc2c(O)ccc3ccccc23)cc1F	1.3µM*	-14%	-17%	-6%	-24%
CCOC(=O)c1c(NC(=O)CCCC(=O)O)sc2c1CCC2	20%[12.7 µM]	?	23%	-2%	9%
Cc1cc(C)nc(N/N=C/c2ccccc2)n1	21%[59 µM]	1%	?	5%	0%
COc1cc(CN2CCN(c3cccc(Cl)c3)CC2)cc(OC)c1OC	13µM*	?	-28%	-4%	9%
CCc1c(C)sc(NC(=O)c2cc(-c3ccc(OC)cc3)on2)c1C#N	10µM*	-4%	.	-2%	-9%
C(=N\N(Cc1ccccc1)c1ccccc1)/c1ccco1	50µM*	?	-29%	-4%	-17%
CCOC(=O)c1c(NC(=O)CSc2nnc(CNC(=O)c3ccco3)n2C)sc2c1CCC2	50µM*	9%	-14%	-1%	-4%
COC(=O)C1=C(C)NC(=O)NC1c1ccc(C(C)C)cc1 (stereo not drawn)	.	56%	.	.	.
Cn1cc(C(=O)NCCc2ccccc2)c(=O)c2cc(S(=O)(=O)N3CCCCC3)ccc21	0%[59 µM]	-8%	.	-2%	-8%
COC(=O)c1c(C)[nH]c(C(=O)NCCc2ccc(Cl)cc2)c1C	.	-5%	.	.	.
CC(=O)Nc1ccc(-n2nnnc2SCC(=O)NC2CCCC2)cc1	-6%	-6%	3%	-3%	-2%
O=C(Cn1cnc2cc(F)ccc2c1=O)N(Cc1cccs1)c1ccc2c(c1)OCCO2	.	9%	.	.	.
COc1ccccc1CNCC(c1ccccc1)c1ccccc1	40µM*	2.5µM*	-10%	.	.
CC[n+]1c2ccccc2cc2ccccc21	.	.	.	2%	.
CCC(=O)Oc1ccc2c(c1)O/C(=C\c1ccco1)C2=O	50µM*	25µM*	-13%	5%	-21%
CN(CC(=O)Nc1cccc(F)c1)C(=O)c1ccc2c(c1)CC(c1ccccc1)OC2=O (stereo not drawn)	14µM*	-24%	.	-1%	-6%
Cn1c(=O)c2c(nc(CN3CCN(c4ccccc4)CC3)n2CCN2CCOCC2)n(C)c1=O	50µM*	-14%	-3%	-4%	17%
COc1ccc(C)cc1NCC(=O)Nc1ccc(C(C)(C)C)cc1	35µM*	-18%	21%	-3%	0%
COc1ccc(C(=O)OCc2ccccc2C#N)c(OC)c1	.	-1%	.	.	.
O=c1nc(/C=C/c2ccc(O)c(O)c2)oc2ccccc12	40µM*	.	4%	?	-24%
Cc1ccc(/C=C/C(=O)c2c(C)cc(C)[nH]c2=O)cc1	-4%[59 µM]	-2%	6%	-4%	-6%
N#Cc1nc(-c2ccco2)oc1N1CCN(C(=O)c2ccc(F)cc2)CC1	.	2%	.	.	.
CCOC(=O)c1c(NC(N)=O)sc(C)c1C	2%[59 µM]	-6%	-13%	-4%	-14%
CCOC(=O)c1c(NC(=O)c2cc(-c3ccc(Cl)s3)nc3ccccc23)sc(C(N)=O)c1C	-5%[59 µM]	-19%	4%	-6%	3%
S=c1[nH]nc2sc3ccccc3n12	.	-75%	.	-1%	-1%
CCCNC(=O)N1CCN(c2oc(-c3ccco3)nc2C#N)CC1	.	6%	.	.	.
O=C(NNC(=O)C1CCCCC1)c1ccccc1F	.	12%	.	.	.
COc1ccc(-n2c(CNC(=O)c3cccs3)n[nH]c2=S)cc1	20µM*	?	1%	-2%	-6%

Assay outcomes from PubChem.
